Test results taken from PubChem BioAssay AID1159580 (chemical genetic matrix, 2015).
Values joined by “and” are separate entries in the source; they are usually repeats but may differ in a detail not shown here. Identical values can stand only once. The whole screen tested about 5,500 compounds, of which about 2,000 (36%) were called active. About 18% were inconclusive and are not listed. Rule as the data show it: active = normalized growth mostly below about 0.91 (no sharp cut-off); inconclusive = no clear call, values can overlap the other calls; inactive = mostly above about 0.92. The list shows a part of the results.

Assay: chemical genetic growth profiling, strain panel (AID 1159580);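 also: tested at 20 µM; growth read once vehicle control cultures reached saturation at 30 °C; 1 = growth at the plate median or of vehicle wells; lower values mean less growth of the strain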
Settings: S. cerevisiae deletion strains, growth OD

Measured: normalized growth

NC1=NCCN1CC(=O)O
inactive: locus YAL013W, strain DEP1, stronger effect = lower value 0.99 | locus YAL021C, strain ccr4, stronger effect = lower value 1.02 | locus YAL026C, strain drs2, stronger effect = lower value 1.02 | locus YAL030W, strain snc1, stronger effect = lower value 1.03 | locus YBL061C, strain skt5, stronger effect = lower value 1.01 | locus YBR009C, strain hhf1, stronger effect = lower value 1 | locus YBR021W, strain FUR4, stronger effect = lower value 1 | locus YBR023C, strain chs3, stronger effect = lower value 1.01 | locus YBR171W, strain sec66, stronger effect = lower value 1.01 | locus YBR229C, strain ROT2, stronger effect = lower value 0.96 | locus YBR231C, strain swc5, stronger effect = lower value 1.01 | locus YBR279W, strain paf1, stronger effect = lower value 1.01 | locus YCL011C, strain gbp2, stronger effect = lower value 1.04 | locus YCL016C, strain dcc1, stronger effect = lower value 1.01 | locus YCL029C, strain bik1, stronger effect = lower value 0.997 | locus YCL069W, strain vba3, stronger effect = lower value 1.01 | locus YCR088W, strain abp1, stronger effect = lower value 1.02 | locus YDL005C, strain med2, stronger effect = lower value 1.01 | locus YDL035C, strain GPR1, stronger effect = lower value 0.989 | locus YDL040C, strain nat1, stronger effect = lower value 1.01 | locus YDL074C, strain BRE1, stronger effect = lower value 0.924 | locus YDL101C, strain DUN1, stronger effect = lower value 0.961 | locus YDL134C, strain PPH21, stronger effect = lower value 1.01 | locus YDL185W, strain tfp1, stronger effect = lower value 0.986 | locus YDL192W, strain arf1, stronger effect = lower value 0.992 | locus YDR001C, strain nth1, stronger effect = lower value 1.01 | locus YDR069C, strain doa4, stronger effect = lower value 1.02 | locus YDR101C, strain arx1, stronger effect = lower value 0.996 | locus YDR137W, strain rgp1, stronger effect = lower value 1.04 | locus YDR150W, strain NUM1, stronger effect = lower value 0.986 | locus YDR159W, strain sac3, stronger effect = lower value 0.958 | locus YDR162C, strain NBP2, stronger effect = lower value 0.99 | locus YDR195W, strain ref2 1.02 | locus YDR297W, strain sur2, stronger effect = lower value 1 | locus YDR318W, strain mcm21, stronger effect = lower value 0.995 | locus YDR334W, strain swr1, stronger effect = lower value 1.01 | locus YDR335W, strain msn5, stronger effect = lower value 1.01 | locus YDR388W, stronger effect = lower value 0.989 | locus YDR392W, strain spt3, stronger effect = lower value 0.86 | locus YDR502C, strain sam2, stronger effect = lower value 0.988 | locus YEL003W, strain gim4, stronger effect = lower value 0.996 | locus YEL037C, strain rad23, stronger effect = lower value 1.02 | locus YEL061C, strain CIN8 (second series), stronger effect = lower value 1.03 | locus YEL061C, strain CIN8, stronger effect = lower value 0.981 | locus YER015W, strain faa2, stronger effect = lower value 1.02 | locus YER016W, strain bim1, stronger effect = lower value 1.03 | locus YER110C, stronger effect = lower value 0.988 | locus YER111C, strain swi4, stronger effect = lower value 1.03 | locus YER155C, strain BEM2 (second series), stronger effect = lower value 0.911 | locus YER155C, strain BEM2, stronger effect = lower value 1 | locus YER167W, strain BCK2, stronger effect = lower value 0.984 | locus YFR010W, strain ubp6, stronger effect = lower value 1.01 | locus YGL078C, strain dbp3, stronger effect = lower value 0.997 | locus YGL086W, strain mad1, stronger effect = lower value 0.98 | locus YGL167C, strain pmr1, stronger effect = lower value 1.01 | locus YGL173C, strain kem1, stronger effect = lower value 1 | locus YGL227W, strain vid30, stronger effect = lower value 1.04 | locus YGL240W, strain doc1, stronger effect = lower value 1 | locus YGL248W, strain PDE1, stronger effect = lower value 0.971 | locus YGL253W, strain hxk2, stronger effect = lower value 1.01 | locus YGR135W, strain pre9, stronger effect = lower value 1.01 | locus YGR229C, strain SMI1, stronger effect = lower value 1.02 | locus YGR252W, strain gcn5, stronger effect = lower value 1.01 | locus YHR013C, strain ard1, stronger effect = lower value 0.996 | locus YHR027C, strain rpn1, stronger effect = lower value 1.02 | locus YHR030C, strain SLT2, stronger effect = lower value 0.998 and 0.992 | locus YHR079C, strain IRE1 (second series), stronger effect = lower value 0.997 | locus YHR079C, strain IRE1, stronger effect = lower value 0.992 | locus YHR094C, strain hxt1, stronger effect = lower value 0.995 | locus YHR129C, strain ARP1, stronger effect = lower value 0.999 | locus YHR142W, strain chs7, stronger effect = lower value 0.992 | locus YHR200W, strain rpn10, stronger effect = lower value 0.99 | locus YIL066C, strain RNR3, stronger effect = lower value 0.966 | locus YIL073C, strain SPO22, stronger effect = lower value 1.07 | locus YIL125W, strain kgd1, stronger effect = lower value 0.984 | locus YIR030C, strain dcg1, stronger effect = lower value 0.994 | locus YJL092W, strain hpr5, stronger effect = lower value 1.01 | locus YJL095W, strain BCK1 (second series), stronger effect = lower value 1.02 | locus YJL095W, strain BCK1, stronger effect = lower value 0.969 and 0.972 | locus YJL115W, strain asf1, stronger effect = lower value 1.02 | locus YJL129C, strain trk1, stronger effect = lower value 1 | locus YJL134W, strain LCB3, stronger effect = lower value 0.988 | locus YJL154C, strain vps35, stronger effect = lower value 1.02 | locus YJL164C, strain tpk1, stronger effect = lower value 0.986 | locus YJL166W, strain qcr8, stronger effect = lower value 1 | locus YJL168C, strain set2, stronger effect = lower value 0.989 | locus YJL187C, strain SWE1 (second series), stronger effect = lower value 0.964 | locus YJL187C, strain SWE1, stronger effect = lower value 1
